Screening data as filed in PubChem BioAssay.
Pf Dd2 growth = qHTS Primary assay for Inhibitors of Plasmodium falciparum Dd2 growth in vitro | P. falciparum Dd2 growth, SYBR Green, 72 h | AID 1347417, 2020 | Potency, µM (highest dose often 28.9 µM), inactives show at the top dose activity, negative = inhibition, usual class: inhibitors | 4.3% of 120,000 active; active = well fitted inhibition curve with a large enough effect;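 also: plate controls were DMSO vehicle for no effect and reference drug for full effect; nearly all actives have a fitted effect of over 65% in size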
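Infected erythrocytes (Dd2, 0.3% parasitemia, 2.5% hematocrit final) are added to compound in RPMI-1640/Albumax II medium, grown 72 h at 37C in low oxygen, then lysed with saponin/Triton-X containing SYBR Green and read by fluorescence.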
* hit, by the source's call; i = inactive; [ ] = another dose, or the depositor's remark. The entries come from a sample that favours hits as a whole. Potency is read from the fitted curve at half-maximal effect.

SMILES	Pf Dd2 growth
O=C(Nc1ccc2c(c1)C(=O)N1CCC[C@H]1C(=O)N2)c1n[nH]c2c1CCC2	i
CCc1ccc(NC(=O)c2ccc3c(c2)N(Cc2ccc(C)cc2)CCS3)cc1	8.9µM*
Cc1cnc(CC2CCN(S(=O)(=O)Cc3ccccc3)C2)n1C(C)C (stereo not given)	4.5µM*
O=C(C1CCCC1)N1CCN(C2CCN(CCc3ccccc3)C2=O)CC1 (stereo not given)	4%
O=C1c2cc(N3CCOCC3)nc(-c3ccc(F)cc3)c2CN1Cc1ccccc1	-12%[44.1 µM]
CS(=O)(=O)N1CCCN(C(=O)CCCc2ccccc2)c2ccccc21	3%
COCCNC(=O)c1cc(-c2ccc(C)nc2)cc2ncn(C)c12	-5%[44.1 µM]
C=CCCC(CN1CCSCC1)Oc1cc(CC)nc(C)n1 (stereo not given)	i
Cc1noc(CN2CCN(c3nc(N)nc4c3CCC4)CC(O)C2)n1 (stereo not given)	3%
O=C(Cc1cccnc1)N1[C@H]2CC[C@@H]1c1cnc(-c3ccc(F)cc3)nc1C2	-15%
CCC(=O)N(C1CCOCC1)C1CCN(Cc2cccc(Br)c2)CC1	i
COc1ccc(Cn2c(SCc3ccc(C(=O)NC4CCCCC4)cc3)nc3ccncc32)cc1	7.9µM*
COc1cc(NC(=O)Cn2c(-c3ccc(F)cc3)nc(C)cc2=O)cc(OC)c1	-6%
CCc1ccccc1S(=O)(=O)N1CCC(n2cnnc2CCOC)CC1	1%
CCn1cc(S(=O)(=O)N2CC(Oc3ccc(-c4nc(C)no4)cc3)C2)cn1	i[5.79 µM]
Cc1ccc(C(=O)N2CCC(OC3CCN(Cc4ccccc4)CC3)CC2)cc1	8.9µM*
CCNC(=O)NC[C@H]1C[C@@H]2CCN1C[C@@H]2c1cc(-c2ccc(N(C)C)cc2)nc(C)n1	-4%[44.1 µM]
O=C(CC1COCCN1)N(CCc1c[nH]c2ccccc12)C1CCCCC1 (stereo not given)	8.9µM*
CN1c2cc(C(=O)NCc3ccccc3)ccc2C(=O)N2CCCC21 (stereo not given)	i
C=Cc1cccc(CN2CCCC3(CCNC3)C2)c1 (stereo not given)	10µM*
Cc1ccccc1C(=O)N1CCC2(CC1)C(=O)NCN2Cc1ccc(Cl)cc1	-13%
c1cc2nc(C3CCNCC3)[nH]c2cn1	-1%[44.1 µM]
O=C(CC1CCCC1)N1CCC(c2nc(CCOc3ccc(F)cc3)no2)C1 (stereo not given)	i
COC(=O)c1ccccc1C(=O)N1CCCC(N2CCN(c3ccc(F)cc3)CC2)C1 (stereo not given)	-10%
CCc1ccccc1NC(=O)Cn1nnc(C(=O)NCc2ccccc2Cl)c1N	-6%
SMILES	Pf Dd2 growth
CC(=O)N[C@@H]1CCC[C@@H](C(=O)NCc2cc(C)on2)CC(=O)N(C)C1	36%[44.1 µM]
COc1ccc2sc(N(Cc3cccnc3)C(=O)COc3ccccc3)nc2c1	i
Cc1nc2cccnc2n1CC1CCCN(C(=O)Nc2ccc(C(F)(F)F)cc2)C1 (stereo not given)	i
O=c1cc(-c2ccccn2)oc2c(NCc3ccccc3)nccc12	-14%[44.1 µM]
O=C(C[C@@H]1O[C@H](CNC(=O)Nc2ccccc2)[C@@H](O)[C@H]1O)NCCN1CCOCC1	26%[44.1 µM]
CCn1cc(S(=O)(=O)c2cc(C)cc(C)c2)c(=O)c2cc(F)c(N3CCCC3)cc21	i
Cc1ccc(-n2ncc(C(=O)NCCCN3CCCCC3)c2C2CCN(C(=O)OC(C)(C)C)CC2)c(C)c1	8.9µM*
Cc1cccc(C(=O)Nc2cccc(C3OC(=O)N(Cc4ccccc4)C3C(=O)NCC(C)C)c2)c1 (stereo not given)	-8%
Cc1nc(CNC(=O)c2csc(-c3ccc(C(F)(F)F)cc3)n2)no1	2%
O=Cc1ccccc1-c1ccc(OC(F)(F)F)cc1	-5%[76.6 µM]
Cc1ccc(-n2ncc(C(=O)NC3CCCC3)c2C2CCN(C(=O)OC(C)(C)C)CC2)c(C)c1	10µM*
O=C1Nc2ccccc2CC12CN(Cc1ccc(C(F)(F)F)cc1)C2	54%
CN(C)C(=O)CCC(=O)N1CCN(Cc2ccccc2)CC(O)C1 (stereo not given)	11%
CNC(=O)c1cc[nH]c1C1CCCN(C(=O)c2ccc(C)[nH]c2=O)C1 (stereo not given)	2%
Cc1noc(C)c1CNCC1(CO)C[C@@H](O)[C@@H](O)C1 (stereo not given in full)	-10%[44.1 µM]
COCCN1CC(CO)C2(CCN(Cc3cccc(C#N)c3)CC2)C1 (stereo not given)	-7%
O=C(c1cccc(O)c1)N1CC=C(c2cnc3cnc(-c4ccccc4)cn23)CC1	2µM*
COc1cc2c(cc1OC)C(COc1ccc3c(C)cc(=O)oc3c1)N(C(=O)CC(C)C)CC2 (stereo not given)	11µM*
COc1ccc(C(=O)N[C@H]2CO[C@H]3[C@@H]2OC[C@@H]3n2cc(CN(C)Cc3ccccc3)nn2)cc1	1%
COc1ccc(CNC(=O)CSc2ncc3c(n2)-c2ccc(Cl)cc2N(Cc2ccccc2)S3(=O)=O)cc1	-14%
O=C(NCC1CN(C(=O)Cc2ccc(OC(F)(F)F)cc2)CC12CN(c1ccccc1)C2)Nc1ccccc1 (stereo not given)	i
COc1ccc(-c2cc([C@H]3CN4CC[C@H]3C[C@@H]4CN)nc(C)n2)cc1OC	11µM*
COc1cccc(CN2C[C@@H](CO)[C@H](NC(=O)C3CC3)C2)c1OC	-21%
CS(=O)(=O)N(C1CCOCC1)C1CNC1	2%
COc1ccccc1N1CCN(CC(O)COc2cc(C)cc(C)c2)CC1 (stereo not given)	42%
SMILES	Pf Dd2 growth
COCCN1C(=O)c2ccccc2C(C(=O)Nc2ccc3c(c2)OCO3)C12CCCC2 (stereo not given)	13µM*
O=C(C1CCCO1)N1CCc2c(n(Cc3ccccc3)n(-c3ccccc3)c2=O)C1 (stereo not given)	14%[44.1 µM]
Cn1cccc1C(=O)N1CC(c2noc(COc3ccccc3)n2)C1	i
CCn1c(CO)nnc1C1CC(NC(=O)c2sccc2N)C1 (stereo not given)	-24%
O=C(c1ccc(F)cc1)c1cn(Cc2ccccc2F)c2cc3c(cc2c1=O)OCCO3	61%[5.79 µM]
O=C1CC(c2ccccc2)N(C(=O)C2CC2)CCCN(C(=O)c2ccncc2)CCN1 (stereo not given)	18%
O=C(NCc1cccs1)c1ccc2c(c1)sc1nc(-c3ccc(F)cc3)cn12	-12%
O=C([C@@H]1C[C@H](Oc2cccnc2)CN1C(=O)c1nccc2ccccc12)N1CCOCC1	9%
CCc1ccc(-c2cn3c(n2)sc2cc(C(=O)NCC(C)c4ccccc4)ccc23)cc1 (stereo not given)	-1%
CCN(CC)C(=O)N1CCC(Oc2ccc(-c3noc(COC)n3)cc2)C1 (stereo not given)	13%[5.79 µM]
Cc1ccc(-n2c(/C=C/c3cc(Br)cs3)nc3ccccc3c2=O)cc1C	i
CCc1noc(-c2cn(C3CCCN(C(=O)c4ccc(F)cc4)C3)nn2)n1 (stereo not given)	i
CCN1CCN(CCCNC(=O)c2cnn(-c3ccc(C)cc3)c2C2CCN(C(=O)OC(C)(C)C)CC2)CC1	-4%
COc1ccccc1C(=O)NCCSc1c(C)[nH]c2ccccc12	15%
COc1ccc(N2CC(C(=O)N3CCC(C(=O)NCc4ccc(C(F)(F)F)cc4)C3)NC2=O)cc1 (stereo not given)	-4%
COCC(=O)N[C@H]1C[C@@H](c2nc(-c3ccc4c(c3)OCO4)no2)N(C)C1	i
